Measurements as given in PubChem BioAssay (Tox21).
Calls of active or inactive are those of the source. The call rests on the fitted dose curve; in most records, active means well fitted curve in the direction sought with a large enough effect in the repeat runs; inconclusive means weak or mixed curves; inactive means flat fitted curve, though single readings scatter.

What was measured:
[1] = qHTS assay to test for compound auto fluorescence at 535 nm (green) in HEK293 cells (AID 720680)
[2] = qHTS assay to test for compound auto fluorescence at 460 nm (blue) in HEK293 cell free culture (AID 720681)
Summary of the method: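 Test compounds were pinned into cell-free culture medium (DMEM with 10% FBS) and fluorescence was read directly at Ex/Em 405/460 nm. Signals were expressed as fluorescence equivalents of triamterene, with DMSO vehicle as control.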

[3] = qHTS assay to test for compound auto fluorescence at 535 nm (green) in HEK293 cell free culture (AID 720682)
Summary of the method: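 DMEM + 10% FBS, cell-free; cpd or DMSO pinned in; Ex485/Em535 read; output as fluorescein-equivalent signal.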

[4] = qHTS assay to test for compound auto fluorescence at 590 nm (red) in HEK293 cell free culture (AID 720683)
Summary of the method: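 Tox21 10K library compounds were pinned into cell-free DMEM with 10% FBS and fluorescence was read at excitation 540 nm. Activity is expressed as Rose Bengal sodium equivalency.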

[5] = qHTS assay to test for compound auto fluorescence at 590 nm (red) in HepG2 cell free culture (AID 720684)
Summary of the method: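 Readout: intrinsic compound fluorescence at 590 nm emission after 540 nm excitation, scaled to Rose Bengal sodium. Matrix was cell-free MEM with 10% FBS; DMSO vehicle wells served as control.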

[6] = qHTS assay to test for compound auto fluorescence at 460 nm (blue) in HepG2 cell free culture (AID 720685)
Summary of the method: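 Cell-free plates of MEM plus 10% FBS received 23 nL compound or DMSO vehicle; blue-channel (405/460 nm) intensity scored against triamterene as reference fluorophore.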

[7] = qHTS assay to test for compound auto fluorescence at 535 nm (green) in HepG2 cell free culture (AID 720686)
[8] = qHTS assay to test for compound auto fluorescence at 460 nm (blue) in HepG2 cells (AID 720687)
Summary of the method: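 Cells (2,000/well in MEM with 10% FBS) attached overnight at 37 C, then were exposed to compound or DMSO for 1 hr at 37 C, 5% CO2. Fluorescence read at Ex/Em 405/460 nm, expressed as triamterene-equivalent signal.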
On the % scale 0 is the no-effect control and ±100 the full control effect.

CCOc1nc2cccc(C(=O)OC(C)OC(=O)OC3CCCCC3)c2n1Cc1ccc(-c2ccccc2-c2nn[nH]n2)cc1 (stereo unspecified)
inactive: outcome [1] | Potency [2] | outcome [3] | Potency [4] | Potency [5] | Potency [6] | Potency [7] | Potency [8]

CC(C)(C)c1ccc(C(=O)CCCN2CCC(OC(c3ccccc3)c3ccccc3)CC2)cc1
inactive: outcome [1] | Potency [2] | outcome [3] | Potency [4] | Potency [5] | Potency [6] | Potency [7] | Potency [8]

CC(C)(C)CC(C)(C)c1ccc(O)c(Cc2ccc(Cl)cc2Cl)c1
inactive: outcome [1] | Potency [2] | outcome [3] | Potency [4] | Potency [5] | Potency [6] | Potency [7] | Potency [8]

CC/C(=C(\c1ccc(O)cc1)c1ccc(OCCN(C)C)cc1)c1ccccc1
inactive: outcome [1] | Potency [2] | outcome [3] | Potency [4] | Potency [5] | Potency [6] | Potency [7] | Potency [8]

COc1cc(-c2nc(NC(=O)c3cc4cc(C)cc(C)c4n3CC(=O)O)sc2CCC2CCCCC2)c(OC)cc1Cl
inactive: outcome [1] | Potency [2] | outcome [3] | Potency [4] | Potency [5] | Potency [6] | Potency [7] | Potency [8]

CCCCN1CCCC[C@H]1C(=O)Nc1c(C)cccc1C
inactive: outcome [1] | Potency [2] | outcome [3] | Potency [4] | Potency [5] | Potency [6] | Potency [7] | Potency [8]

CC(C)n1nc(-c2cc3cc(O)ccc3[nH]2)c2c(N)ncnc21
inactive: outcome [1] | Potency [2] | outcome [3] | Potency [4] | Potency [5] | Potency [6] | Potency [7] | Potency [8]

CCOC(=O)O[C@H](C)OC(=O)c1ccc2c(c1)cc(C(=O)NC1CCN(C(C)C)CC1)n2Cc1cc(-c2ccc(Cl)s2)on1
inactive: outcome [1] | Potency [2] | outcome [3] | Potency [4] | Potency [5] | Potency [6] | Potency [7] | Potency [8]

Oc1ccc2c(c1)-c1ccccc1C2
inactive: outcome [1] | Potency [2] | outcome [3] | Potency [4] | Potency [5] | Potency [6] | Potency [7] | Potency [8]

O=[N+]([O-])c1cc([N+](=O)[O-])c2ccc(S(=O)(=O)O)cc2c1O
inactive: outcome [1] | Potency [2] | outcome [3] | Potency [4] | Potency [5] | Potency [6] | Potency [7] | Potency [8]

COc1cc(-c2ccc(N=C=O)c(OC)c2)ccc1N=C=O
inactive: outcome [1] | Potency [2] | outcome [3] | Potency [4] | Potency [5] | Potency [6] | Potency [7] | Potency [8]

Cc1cc(O)c(C(C)(C)C)cc1Sc1cc(C(C)(C)C)c(O)cc1C
inactive: outcome [1] | Potency [2] | outcome [3] | Potency [4] | Potency [5] | Potency [6] | Potency [7] | Potency [8]

OC1(c2ccc(Cl)c(C(F)(F)F)c2)CCN(CCCC(c2ccc(F)cc2)c2ccc(F)cc2)CC1
inactive: outcome [1] | Potency [2] | outcome [3] | Potency [4] | Potency [5] | Potency [6] | Potency [7] | Potency [8]

OCc1c[nH]c2ccccc12
inactive: outcome [1] | Potency [2] | outcome [3] | Potency [4] | Potency [5] | Potency [6] | Potency [7] | Potency [8]

CCCCCCCC/C=C/CCCCCCCC1=NCCN1CCO
inactive: outcome [1] | Potency [2] | outcome [3] | Potency [4] | Potency [5] | Potency [6] | Potency [7] | Potency [8]

C=CC(=O)OCC(CO)(COC(=O)C=C)COC(=O)C=C
inactive: outcome [1] | Potency [2] | outcome [3] | Potency [4] | Potency [5] | Potency [6] | Potency [7] | Potency [8]

CCCCCCCCn1sc(Cl)c(Cl)c1=O
inactive: outcome [1] | Potency [2] | outcome [3] | Potency [4] | Potency [5] | Potency [6] | Potency [7] | Potency [8]

COc1ccc(-c2ccc3cc(C(=O)O)ccc3c2)cc1C12CC3CC(CC(C3)C1)C2
inactive: outcome [1] | Potency [2] | outcome [3] | Potency [4] | Potency [5] | Potency [6] | Potency [7] | Potency [8]

C=CC(=O)OCCn1c(=O)n(CCOC(=O)C=C)c(=O)n(CCOC(=O)C=C)c1=O
inactive: outcome [1] | Potency [2] | outcome [3] | Potency [4] | Potency [5] | Potency [6] | Potency [7] | Potency [8]

CC(C)(C)CC(C)(C)c1ccc(OCCOCC[N+](C)(C)Cc2ccccc2)cc1
inactive: outcome [1] | Potency [2] | outcome [3] | Potency [4] | Potency [5] | Potency [6] | Potency [7] | Potency [8]

CCCCC(CC)CN=C(N)NC(N)=NCCCCCCN=C(N)NC(N)=NCC(CC)CCCC (stereo unspecified)
inactive: outcome [1] | Potency [2] | outcome [3] | Potency [4] | Potency [5] | Potency [6] | Potency [7] | Potency [8]

O=C(Nc1cccc([N+](=O)[O-])c1)c1cc2ccccc2cc1O
inactive: outcome [1] | Potency [2] | outcome [3] | Potency [4] | Potency [5] | Potency [6] | Potency [7] | Potency [8]

Cc1c(C)c2c(c(C)c1OC(=O)CCC(=O)O)CC[C@@](C)(CCC[C@H](C)CCC[C@H](C)CCCC(C)C)O2
inactive: outcome [1] | Potency [2] | outcome [3] | Potency [4] | Potency [5] | Potency [6] | Potency [7] | Potency [8]

C[C@@H]1C[C@H]2[C@@H]3CCC4=CC(=O)C=C[C@]4(C)[C@@]3(Cl)[C@@H](O)C[C@]2(C)[C@@]1(OC(=O)c1ccco1)C(=O)CCl
inactive: fluorescence, % of fluorescein [1] -0.0241% [at 18.6 µM] | fluorescence, % of fluorescent control [2] 0.0036% [at 18.6 µM] | activity change [3] -0.0517% [at 18.6 µM] | fluorescence, % of fluorescent control [4] 0.0049% [at 18.6 µM] | fluorescence, % of Rose Bengal [5] -0.333% [at 18.6 µM] | fluorescence, % of fluorescent control [6] -0.0123% [at 18.6 µM] | fluorescence, % of fluorescein control [7] -0.0158% [at 18.6 µM] | fluorescence, % of fluorescent control [8] -0.0042% [at 18.6 µM]

CCCCCCCCCCCCCCCCCC[N+](C)(C)Cc1ccccc1
inactive: outcome [1] | Potency [2] | outcome [3] | Potency [4] | Potency [5] | Potency [6] | Potency [7] | Potency [8]

CC[C@H]1O[C@]2(CC[C@@H]1C)C[C@@H]1C[C@@H](C/C=C(\C)C[C@@H](C)/C=C/C=C3\CO[C@@H]4[C@H](O)C(C)=C[C@@H](C(=O)O1)[C@]34O)O2
inactive: outcome [1] | Potency [2] | outcome [3] | Potency [4] | Potency [5] | Potency [6] | Potency [7] | Potency [8]

[Cl][Bi]([Cl])([c]1ccccc1)([c]1ccccc1)[c]1ccccc1
inactive: outcome [1] | Potency [2] | outcome [3] | Potency [4] | Potency [5] | Potency [6] | Potency [7] | Potency [8]

CCN(CC)CCNC(=O)c1c(C)[nH]c(/C=C2\C(=O)Nc3ccc(F)cc32)c1C
inactive: outcome [1] | Potency [2] | outcome [3] | Potency [4] | Potency [5] | Potency [6] | Potency [7] | Potency [8]

CSc1ccc(/C=C2/C(C)=C(CC(=O)O)c3cc(F)ccc32)cc1
inactive: outcome [1] | Potency [2] | outcome [3] | Potency [4] | Potency [5] | Potency [6] | Potency [7] | Potency [8]

CCCCN1C(=O)[C@@H]([C@H](O)C2CCCCC2)NC(=O)C12CCN(Cc1ccc(Oc3ccc(C(=O)O)cc3)cc1)CC2
inactive: outcome [1] | Potency [2] | outcome [3] | Potency [4] | Potency [5] | Potency [6] | Potency [7] | Potency [8]

CCCN(CCC)c1c([N+](=O)[O-])cc(C(F)(F)F)c(N)c1[N+](=O)[O-]
inactive: outcome [1] | Potency [2] | outcome [3] | Potency [4] | Potency [5] | Potency [6] | Potency [7] | Potency [8]

CCCCCCCCCCCC[N+](C)(C)CCCCCCCCCCCC
inactive: outcome [1] | Potency [2] | outcome [3] | Potency [4] | Potency [5] | Potency [6] | Potency [7] | Potency [8]

[Cl][Au]([Cl])[Cl]
inactive: outcome [1] | Potency [2] | outcome [3] | Potency [4] | Potency [5] | Potency [6] | Potency [7] | Potency [8]

CCCCCCCC[P+](CCCCCCCC)(CCCCCCCC)CCCCCCCC
inactive: outcome [1] | Potency [2] | outcome [3] | Potency [4] | Potency [5] | Potency [6] | Potency [7] | Potency [8]

CC1=C(/C=C/C(C)=C/C=C/C(C)=C/C=O)C(C)(C)CCC1
inactive: outcome [1] | Potency [2] | outcome [3] | Potency [4] | Potency [5] | Potency [6] | Potency [7] | Potency [8]

C1CCCC1
inactive: outcome [1] | Potency [2] | outcome [3] | Potency [4] | Potency [5] | Potency [6] | Potency [7] | Potency [8]

CC1=C(C(=O)OC(C)C)C(c2cccc([N+](=O)[O-])c2)C(C(=O)OC2CN(C(c3ccccc3)c3ccccc3)C2)=C(N)N1 (stereo unspecified)
inactive: outcome [1] | Potency [2] | outcome [3] | Potency [4] | Potency [5] | Potency [6] | Potency [7] | Potency [8]

CCC(C)(C)C1CCCCC1OC(C)=O (stereo unspecified)
inactive: outcome [1] | Potency [2] | outcome [3] | Potency [4] | Potency [5] | Potency [6] | Potency [7] | Potency [8]

CCCCCCCC[N+](CCCCCCCC)(CCCCCCCC)CCCCCCCC
inactive: outcome [1] | Potency [2] | outcome [3] | Potency [4] | Potency [5] | Potency [6] | Potency [7] | Potency [8]

[O-][n+]1ccccc1SSc1cccc[n+]1[O-]
inactive: outcome [1] | Potency [2] | outcome [3] | Potency [4] | Potency [5] | Potency [6] | Potency [7] | Potency [8]

O=c1[nH]cnc2nc[nH]c12
inactive: outcome [1] | Potency [2] | outcome [3] | Potency [4] | Potency [5] | Potency [6] | Potency [7] | Potency [8]

Cc1cc(C2CCCCC2)n(O)c(=O)c1
inactive: fluorescence, % of fluorescein [1] 0.0799% [at 18.6 µM] | fluorescence, % of fluorescent control [2] -0.0092% [at 18.6 µM] | activity change [3] 0.0414% [at 18.6 µM] | fluorescence, % of fluorescent control [4] 0.0163% [at 18.6 µM] | fluorescence, % of Rose Bengal [5] -0.0195% [at 18.6 µM] | fluorescence, % of fluorescent control [6] 0.0075% [at 18.6 µM] | fluorescence, % of fluorescein control [7] 0.005% [at 18.6 µM] | fluorescence, % of fluorescent control [8] 0.0031% [at 18.6 µM]
